{"source": "PubChem BioAssay AID2284368", "about": "(EPA ToxCast)", "note": "Inconclusive results are not listed. Active and inactive are the calls of the source. The calls were made as follows: active = hit-call score of the fitted dose curve at least 0.9, where 1 is the maximum; inconclusive = response in the unintended direction; inactive = score below 0.9."}
{"target": "Estrogen receptor (Homo sapiens) (UniProt P03372)", "sequence (P03372 whole entry, looked up)": "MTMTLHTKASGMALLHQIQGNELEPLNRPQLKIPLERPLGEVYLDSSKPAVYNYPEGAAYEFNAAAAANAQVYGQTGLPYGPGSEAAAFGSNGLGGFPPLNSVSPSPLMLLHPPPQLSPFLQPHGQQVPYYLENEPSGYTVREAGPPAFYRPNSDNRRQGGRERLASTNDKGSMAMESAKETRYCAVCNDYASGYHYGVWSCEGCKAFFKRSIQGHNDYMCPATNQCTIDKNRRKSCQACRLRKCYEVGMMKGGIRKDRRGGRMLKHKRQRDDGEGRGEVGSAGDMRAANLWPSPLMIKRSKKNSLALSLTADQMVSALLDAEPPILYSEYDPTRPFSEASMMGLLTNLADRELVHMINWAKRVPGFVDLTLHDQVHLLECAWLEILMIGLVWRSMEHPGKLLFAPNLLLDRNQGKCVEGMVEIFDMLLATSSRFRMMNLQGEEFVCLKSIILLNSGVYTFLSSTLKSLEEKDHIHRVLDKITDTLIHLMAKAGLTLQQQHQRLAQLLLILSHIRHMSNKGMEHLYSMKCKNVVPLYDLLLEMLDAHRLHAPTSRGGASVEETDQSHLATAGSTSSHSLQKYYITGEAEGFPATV", "assay": "ATG_hERa_EcoTox2: Attagene TRANS-FACTORIAL EcoTox-2 HepG2 Assay for human Estrogen Receptor (ER)", "procedure": "ATG_EcoTox2 is a cell-based, multiplexed assay created by modifying the existing Attagene TRANS-FACTORIAL system to include a panel of nuclear receptors from some or all the following species: human (Homo sapiens), african clawed frog (Xenopus laevis), rainbow trout (Oncorhynchus mykiss), japanese medaka (Oryzias latipes), and zebrafish (Danio rerio). The ECOTOX2-FACTORIAL format uses HepG2, a human liver cell line, with measurements taken at 24 hours after chemical dosing in a 24-well plate. ATG_hERa_EcoTox2 is one of 29 assay components measured or calculated from the ATG_EcoTox2 assay. It is designed to make measurements of mRNA induction, a form of inducible reporter, as detected with fluorescence intensity signals by Reverse transcription polymerase chain reaction (RT-PCR) and Capillary electrophoresis technology.The assay endpoint ATG_hERa_EcoTox2 was analyzed in the positive analysis fitting direction relative to DMSO as the negative control and baseline of activity. Using a type of inducible reporter, measures of mRNA for gain-of-signal activity can be used to understand the reporter gene at the transcription factor-level as they relate to the gene ER. Furthermore, this assay endpoint can be referred to as a primary readout, because this assay has produced multiple assay endpoints where this one serves a reporter gene function. To generalize the intended target to other relatable targets, this assay endpoint is annotated to the nuclear receptor intended target family, where the subfamily is steroidal.\nHuman liver HepG2 cells are transiently transfected with multiple reporter transcription units (MRTUs) in 6-well plates using FuGene 6 reagent (Roche; 3 ml FuGene/1 mg DNA). The MRTU constructs are regulated by a cis-regulating element (promoter). Each RTU expresses a GAL4-UAS that regulates the transcription of a nearby target reporter gene sequence. A major difference between the CIS and TRANS system is that in CIS activities of endogenous TFs are measured, whereas the TRANS assay evaluates changes in activities of exogenous, chimeric NR-Gal4 proteins. […] At the end of 24 hour incubation, total RNA was isolated using TriZol reagent (Invitrogen). The isolated RNA is then reverse-transcribed using oligo(dT) primer and Mo-MLV reverse transcriptase (Invitrogen) with DNAse I (Ambion) treatment for 30 min. The one-tenth of the produced cDNA was amplified by PCR using Taq DNA polymerase (Invitrogen) and two reporter sequence-specific primers. […] The fragments were purified using Qiaquick PCR columns (Qiagen), analyzed on an ABI 3130xL genetic analyzer (Applied Biosystems) with peak positions identified by using a set of X-rhodamine (ROX)-labeled MapMarker1000 molecular weight standards (BioVentures). […]"}
{"smiles": "O=S(=O)(O)C(F)(F)C(F)(F)C(F)(F)C(F)(F)C(F)(F)C(F)(F)F", "AC50": "50 µM (active)"}
{"smiles": "[Cl][Sn]([c]1ccccc1)([c]1ccccc1)[c]1ccccc1", "outcome": "inactive"}
{"smiles": "O=P(Oc1ccccc1)(Oc1ccccc1)Oc1ccccc1", "AC50": "3.41 µM (active)"}
{"smiles": "CCCCOCN(C(=O)CCl)c1c(CC)cccc1CC", "outcome": "inactive"}
